The text below walks through data of PubChem BioAssay (NCATS).

Molecules are shown by their SMILES. Inconclusive results are not listed. Where a call stands in place of a potency, no number is given. Activity calls are given as the source filed them. The call rests on the fitted dose curve; in most records, active means well fitted inhibition curve with a large enough effect in the polarisation, with a control signal flat (not every such curve was filed as active); inconclusive means small, poorly fitted or top-dose-only effect, or effect the other way; inactive means flat fitted curve, though single readings scatter; the % refers to the polarisation.
Potency means the concentration at half of the fitted maximal effect.

The target in the assay is Peptidyl-prolyl cis-trans isomerase NIMA-interacting 1 (Homo sapiens) (UniProt Q13526). The assay is described as follows: qHTS Validation Assay to Find Inhibitors of Pin1 (AID 504536). The following applies: Pin1 fluorescence polarization peptide binding assay; series mostly up to 57.5 µM. The text has this: NIH Molecular Libraries Probe Production Network [MLPCN]
Sequence of Peptidyl-prolyl cis-trans isomerase NIMA-interacting 1 (Homo sapiens) (Q13526 whole entry, looked up): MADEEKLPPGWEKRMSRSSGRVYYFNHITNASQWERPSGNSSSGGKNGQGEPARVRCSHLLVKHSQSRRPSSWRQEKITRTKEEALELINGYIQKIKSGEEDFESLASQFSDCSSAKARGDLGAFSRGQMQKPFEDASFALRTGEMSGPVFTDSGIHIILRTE
NIH Chemical Genomics Center [NCGC]
The unique chemical properties of Pro allow for the adoption of two completely distinct amide bond conformations (cis and trans). Peptidyl-prolyl cis/trans isomerases (PPIases) are evolutionary conserved enzymes that catalyze cis/trans isomerization of peptidyl-prolyl peptide bonds. Distinct from all other PPIases such as cyclophilins and FK506-binding proteins (FKBPs), Pin1 binds a subset of phos.Ser/Thr-Pro-containing proteins using its protein-targeting WW domain and isomerizes only specific phos.Ser/Thr-Pro bonds, which cannot be effectively catalyzed by other known PPIases.
Pin1-catalyzed conformational regulation can control a spectrum of activities of many key regulators in diverse cellular processes such as cell growth, genotoxic and other stress responses, immune response, germ cell development, neuronal differentiation and survival. Pin1 has emerged as a novel molecular timer that modulates its multiple targets at various steps of a given cellular process to synergistically control the amplitude and duration of a cellular response or process. Importantly, Pin1 is tightly regulated by multiple levels and its deregulation has an important role in a growing number of pathological conditions, including cancer, Alzheimer's disease, aging, asthma and microbial infection, providing a potentially new therapeutic option.
The goal of this screen is to find small-molecule inhibitors of Pin1 using a fluorescence polarization competition assay. A HiFluor-488-labeled peptide binds to the active site of Pin1 and can be displaced by compounds. Compounds were screened as a concentration-titration series that ranged from 57 uM to 0.7 nM.
NCGC Assay Protocol Summary:
Pin1 (0.6 uM) was dispensed into black, solid 1536-well plates at 2 uL/well in 10 mM HEPES (pH 7.5), 10 mM NaCl, 0.01% Tween20, 1 mM DTT, and 1% glycerol. Then, 23 nL of compounds or DMSO were delivered to each well using a pin tool. Two uL of Pin1-1b-HiFluor488 peptide (10 mM HEPES (pH 7.5), 10 mM NaCl, 0.01% Tween20, 1 mM DTT, and 1% glycerol, 0.02 uM Pin1-1b-HiFluor488) was then dispensed, and plates were incubated at room temperature for 10 min. The plates were measured on a ViewLux plate reader for fluorescence polarization signal using a 480/20 nM nm excitation filter and 540/25 nM nm S and P emission filters with a 20 second exposure. The %Activity was determined from the corrected fluorescence polarization values. Unlabeled Pin1-1c peptide was used as a control (3.5 mM two-fold serial; 20 uM final concentration) along with a 1x (0.3 uM) and 0x (no-enzyme) Pin1 enzyme control to normalize %Activity of identified inhibitors; 0x enzyme values corresponded to 100%Activity (full inhibition), while 1x Pin1 enzyme values were used to normalize 0%Activity (no inhibition).
Concentration-response curves were fitted to the signals arising from the resulting fluorescence polarization. The concentration-effect curves were then classified based on curve quality (r2), response magnitude and degree of measured activity, and compounds were subsequently categorized based on their curve class.
Keywords: Peptidyl prolyl isomerase, Pin1, fluorescence polarization, MLSMR, MLPCN, NIH Roadmap, qHTS, NCGC
Background: Quantitative high-throughput screening tests each substance at several concentrations.
`CN(C)c1nc(N(C)C)nc(N(C)C)n1`: the Potency result was “inactive”.
For `OCCN1CCN(CCCN2c3ccccc3Sc3ccc(C(F)(F)F)cc32)CC1` the value was “inactive”; for `CC12CC3CC(C)(C1)CC(N)(C3)C2`, “inactive”.
For `COc1ccc(C2CNC(=O)C2)cc1OC1CCCC1` (stereo not given) the value was “inactive”.
For `NC(=O)OCC(COC(N)=O)c1ccccc1` the value was “inactive”; for `Cc1ccc(C(=O)Nc2ccc(S(=O)(=O)O)c3cc(S(=O)(=O)O)cc(S(=O)(=O)O)c23)cc1NC(=O)c1cccc(NC(=O)Nc2cccc(C(=O)Nc3cc(C(=O)Nc4ccc(S(=O)(=O)O)c5cc(S(=O)(=O)O)cc(S(=O)(=O)O)c45)ccc3C)c2)c1`, 426 nM (active).
Take `CN(C)C(=O)C(CCN1CCC(O)(c2ccc(Cl)cc2)CC1)(c1ccccc1)c1ccccc1`: the Potency entry was “inactive”.
The result for `COc1cc2nc(N3CCN(C(=O)C4COc5ccccc5O4)CC3)nc(N)c2cc1OC` (stereo not given) reads “inactive”; that for `COc1ccc2c(c1)c(CC(=O)O)c(C)n2C(=O)c1ccc(Cl)cc1`, “inactive”; that for `Clc1ccc2nsnc2c1NC1=NCCN1`, “inactive”.
For `COc1cc2nc(N3CCN(C(=O)c4ccco4)CC3)nc(N)c2cc1OC` the value was “inactive”; for `COc1ccc(CCN(C)CCCC(C#N)(c2ccc(OC)c(OC)c2)C(C)C)cc1OC` (stereo not given), “inactive”; for `COc1ccccc1N1CCN(CC(O)COc2cccc3ccccc23)CC1` (stereo not given), “inactive”.
For the molecule `Cn1cnc2c1c(=O)[nH]c(=O)n2C`, the Potency entry is “inactive”.
In the case of `CN(C)CCCN1c2ccccc2CCc2ccc(Cl)cc21`, the Potency result was “inactive”.
As to `COC(=O)Nc1nc2ccc(C(=O)c3cccs3)cc2[nH]1`, the Potency entry was “inactive”.
The result for `CCN1CCCC1CNC(=O)c1cc(S(=O)(=O)CC)c(N)cc1OC` (stereo not given) reads “inactive”; that for `NCCS(=O)(=O)O`, “inactive”.
For `CCc1cccc2c3c([nH]c12)C(CC)(CC(=O)O)OCC3` (stereo not given) the value was “inactive”; for `CC(COc1ccccc1)N(CCCl)Cc1ccccc1` (stereo not given), “inactive”; for `Nc1nnc(-c2cccc(Cl)c2Cl)c(N)n1`, “inactive”.
`NC12CC3CC(CC(C3)C1)C2`: the Potency result was “inactive”.
Regarding `Clc1ccc2c(c1)C(N1CCNCC1)=Nc1ccccc1O2`, the Potency entry is “inactive”.
For `CC(C)NCC(O)c1ccc(O)c(O)c1` (stereo not given) the value was “inactive”.
The result for `Cc1cc(C(C)(C)C)cc(C)c1CC1=NCCN1` reads “inactive”; that for `NC(CO)C(=O)NNCc1ccc(O)c(O)c1O` (stereo not given), “inactive”.
Consider `O=C(c1ccc(OCCN2CCCCC2)cc1)c1c(-c2ccc(O)cc2)sc2cc(O)ccc12`, for which the Potency entry was “inactive”.
The result for `CCOC(=O)c1ncn2c1CN(C)C(=O)c1cc(F)ccc1-2` reads “inactive”.
The result for `CN1CCN(C2=Nc3cc(Cl)ccc3Nc3ccccc32)CC1` reads “inactive”; that for `Cn1c(=O)c2c(ncn2C)n(C)c1=O`, “inactive”; that for `CC1COc2c(N3CCN(C)CC3)c(F)cc3c(=O)c(C(=O)O)cn1c23` (stereo not given), “inactive”.
For `CCOC(=O)C(C)(C)Oc1ccc(Cl)cc1` the value was “inactive”; for `CC[N+](CC)(CC)CCOc1cccc(OCC[N+](CC)(CC)CC)c1OCC[N+](CC)(CC)CC`, “inactive”; for `Cn1c(=O)c2[nH]cnc2n(C)c1=O`, “inactive”.
As to `CCCNCC(O)COc1ccccc1C(=O)CCc1ccccc1` (stereo not given), the Potency entry is “inactive”.
The result for `O=c1[nH]cc(F)c(=O)[nH]1` reads “inactive”; that for `CC(C)C(=O)Nc1ccc([N+](=O)[O-])c(C(F)(F)F)c1`, “inactive”.
The result for `Clc1ccc(C(c2ccccc2Cl)C(Cl)Cl)cc1` (stereo not given) reads “inactive”; that for `NS(=O)(=O)c1cc2c(cc1Cl)NCNS2(=O)=O`, “inactive”; that for `O=C(Nc1ccc([N+](=O)[O-])cc1Cl)c1cc(Cl)ccc1O`, “inactive”.
